# An excerpt weighted towards active compounds, which were near 3.4% of everything screened.
# HIV Env fusion: inhibitors of HIV Env-mediated cell fusion; HeLa-JRFL Env/CEM21 cell fusion, luciferase; inhibition, % at 12.3 µM; hit rate 1.1% among 360,000;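 active means mean replicate inhibition score of at least 50 and every replicate individually at or above 50; inconclusive means only one of the two criteria met; inactive means mean below 50 and not all replicates reaching 50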
# esBAF inh: inhibitors of esBAF chromatin remodeling in mouse ES cells; reporter increase, % at 12.5 µM; hit rate 2% among 350,000; Bmi1-luciferase knock-in reporter, 24 h; 100% = twice the neutral-well signal; in the data active means activation above about 40%; inconclusive means no clear call, values can overlap the other calls;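 further: a rise in the Bmi1 reporter signal indicates esBAF inhibition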
# MITF act: MITF TRPM1 promoter activation in melanoma cells | hit rate 0.75% among 300,000 | SK-MEL-5 TRPM1-promoter luciferase, 24 h; % of positive control, neutral wells = 0 | activation, % at 12.5 µM;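 active means mean activation of at least 80% with every replicate also reaching 80%; inconclusive means mean reaches 80% but some replicate falls short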
# Wnt act: activates Wnt/beta-catenin signaling in a reporter cell assay; activator, plate reader; activation, % at 9.35 µM; hit rate 1.2% among 300,000; in the data active means activation above about 30%, passing the limit was not always enough; inconclusive means no clear call, values can overlap the other calls
# miR122 inh: blocks miR-122 activity in Huh7 sensor cells; Huh7 miR-122 Renilla luciferase sensor, 48 h; neutral wells = 0, positive control = 100; activation (reporter increase), % at 12.5 µM; hit rate 0.3% among 340,000; AID 602342;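 active means mean replicate activation score at least 90 and every replicate individually at or above 90; inconclusive means only one of the two criteria met; inactive means neither criterion met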;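 further: higher luciferase means less miR-122 activity so hits act as miR-122 inhibitors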
# Numbers stand for hits; – = inactive; ? = inconclusive; · = no result shown; [ ] = dose if it differs, or a comment.
SMILES,HIV Env fusion,esBAF inh,MITF act,Wnt act,miR122 inh
NC(=O)c1nsc(C(=O)N(c2ccc(F)cc2)C(C(=O)NCC2CCCO2)c2c[nH]c3ccccc23)c1N (configuration not stated),–,–,–,–,–
Cc1cc(C)n2c(Nc3ccc4c(c3)OCCO4)c(C(C)C)nc2n1,–,·,·,–,·
N/C(=N\OC(=O)c1ccc(Cl)cc1)c1ccccn1,–,–,–,·,–
CC(C)CCC(CC(C)O)C(=O)NNC(=S)Nc1ccccc1 (configuration not stated),–,–,–,–,152
COc1ccc(S(=O)(=O)N2CCC3(CC2)OCCN3S(=O)(=O)c2cccs2)cc1,·,–,–,–,–
C[C@@H]1CN([C@@H](C)CO)C(=O)c2cc(NC(=O)C3CC3)ccc2O[C@@H]1CN(C)S(=O)(=O)c1ccc(F)cc1,–,–,·,·,–
CCOC(=O)N1CCC(N2CCCC(C(=O)c3cc(F)ccc3OC)C2)CC1 (configuration not stated),–,·,–,50,·
CNC[C@@H]1Oc2cc(C#Cc3ccccc3OC)ccc2S(=O)(=O)N([C@@H](C)CO)C[C@H]1C,–,–,·,·,–
C[C@H](CO)N1C[C@H](C)[C@H](CN(C)Cc2ccc(C(=O)Nc3ccccc3N)cc2)Oc2ccc(NS(=O)(=O)c3cccs3)cc2CC1=O,–,–,·,·,104[16.7 µM]
CCCOP(=O)(c1ccc(N(C)C)cc1)C(O)c1c(Cl)cccc1Cl (configuration not stated),73,–,–,–,–
O=C(NC1CCCCCC1)c1cc2c(=O)n3ccccc3nc2s1,–,45,91,–,–
CCOC(=O)Cc1csc(NC(=O)c2ccoc2C)n1,–,–,–,·,–
Fc1ccc(OCc2cc(-c3ccccc3)no2)cc1,–,56.7,100.4,–,–
Cc1c(-c2ccc(Br)cc2)[n+](=O)c2c(n1[O-])CCCCC2,–,·,·,36,–
O=C(Nc1ccc(C(F)(F)F)cc1)c1ccccc1,–,53,100,–,·
NC(=O)NC(=O)Nc1ccccc1Cl,–,–,·,–,–
COc1cc(C)ccc1OCc1cc(C(=O)NC(C)Cn2cncn2)no1 (configuration not stated),–,78,123,–,–
Cc1ccc(OCc2nnc(SCc3ccc(C#N)cc3)n2-c2ccc(C)cc2)cc1,65,–,–,·,·
Cc1nc2ccccn2c1-c1nnco1,·,–,–,–,–
CCOc1ccc(NC(=O)c2ccc(CN3CCc4ccccc4C3)cc2)cc1,–,–,–,–,–
O=C1C(=O)c2c(C(=O)c3ccccc3)coc2-c2ccccc21,·,67,–,–,–
Cc1ccc(C2NNC(=O)C2NC(=O)c2ccccc2)cc1 (configuration not stated),·,51,–,·,–
O=C(CN1CCOCC1)NCC[C@H]1CC[C@@H](NC(=O)c2ccc3c(c2)OCO3)[C@@H](CO)O1,–,–,·,·,·
CC(C)c1ccc(N(C(=O)c2csnn2)C(C(=O)NC(C)(C)C)c2ccncc2)cc1 (configuration not stated),·,58,–,·,·
CO[C@@H]1CN(C)C(=O)c2cc(NC(=O)C3CCC3)ccc2OC[C@@H](C)N(Cc2ccncc2)C[C@@H]1C,–,–,·,·,–
SMILES,HIV Env fusion,esBAF inh,MITF act,Wnt act,miR122 inh
C[C@@H]1CN([C@H](C)CO)C(=O)c2c(c3ccccc3n2C)-c2ccccc2CO[C@@H]1CN(C)S(=O)(=O)c1ccc(Cl)cc1,·,–,·,·,·
CCOC(=O)COn1c(-c2cccc(Cl)c2)nc2ccc([N+](=O)[O-])cc21,·,·,87,·,–
O=C(CSc1ccc(-c2nc3ccccc3[nH]2)cn1)Nc1ccc(S(=O)(=O)N2CCCC2)cc1,–,·,–,40.8,·
O=C(Nc1ccccc1OC(=O)c1ccc(Cl)cc1)c1ccc(Cl)cc1,·,65.0,–,?,–
C[C@@H]1CN([C@@H](C)CO)C(=O)c2cc(NC(=O)C3CCCCC3)ccc2O[C@H]1CN(C)C(=O)NC1CCCCC1,–,–,·,·,–
CC(C)NC(=O)Nc1ccc2c(c1)C(=O)N([C@H](C)CO)C[C@@H](C)[C@H](CN(C)C(=O)c1ccncc1)OCCCC[C@H](C)O2,–,·,·,·,–
CC(C)NC(=O)N(C)C[C@@H]1OCCCC[C@H](C)Oc2ccc(NC(=O)Nc3ccc(F)cc3)cc2C(=O)N([C@@H](C)CO)C[C@H]1C,–,–,·,·,–
CC(=O)N1[C@@H]2Cn3c(ccc(C4=CCCC4)c3=O)[C@H]1[C@@H](C(=O)N[C@H](C)c1ccccc1)[C@@H]2CO,·,–,·,·,–
O=C(c1cn(CC2CCCCC2)nn1)N1CCN(c2ccc(F)cc2)CC1,–,–,–,–,·
CCCCc1c(-c2ccccc2)ncn1CCc1ccccc1OC,–,·,·,–,·
Cc1noc(C)c1NC(=O)Nc1ccc2c(c1)C(=O)N([C@H](C)CO)C[C@@H](C)[C@H](CN(C)S(=O)(=O)c1ccc(Cl)cc1)OCCCC[C@@H](C)O2,–,–,·,·,–
CCc1ccc(N(C(=O)c2snc(C(N)=O)c2N)C(C(=O)NCCC(C)C)c2c[nH]c3ccccc23)cc1 (configuration not stated),118.0,–,·,–,–
C/C(=N\NC(=O)c1cc(C)nc2ccccc12)c1ccncc1,–,–,–,–,–
C=CCc1ccc(OCC(O)COCC)c(OC)c1 (configuration not stated),·,40.9,92.7,·,–
O=C(c1cc(-c2cccc(Cl)c2)on1)N1CCCC1,–,–,–,40,–
COc1ccc(S(=O)(=O)Nc2ccc3c(c2)C(=O)N([C@H](C)CO)C[C@H](C)[C@H](CN(C)CC2CC2)OCCCC[C@@H](C)O3)cc1,–,–,·,·,–
CC(C)NC(=O)N(C)C[C@@H]1Oc2ccc(NC(=O)NC3CCCCC3)cc2C(=O)N([C@H](C)CO)C[C@@H]1C,–,–,·,·,–
CO[C@H]1CN(C)C(=O)c2cc(NC(=O)C3CCC3)ccc2OC[C@H](C)N(C(=O)NC(C)C)C[C@@H]1C,·,–,·,·,·
Cc1cccc(NC(=O)c2sc3nc(-c4ccccc4)cn3c2C)n1,·,51.2,–,–,–
CC(C)(C)c1ccc(C(=O)CS(=O)(=O)c2ccccc2)cc1,·,–,108.0,·,–
Cc1c(C(=O)NCCc2ccccc2)oc2ccccc12,–,–,–,–,–
CC(=C/c1ccccc1)/C=N/NC(=O)c1cccs1,–,·,·,–,–
O=C(C[C@@H]1CC[C@H]2[C@@H](COC[C@H](O)CN2C(=O)Nc2ccc(F)cc2)O1)NCCc1ccncc1,·,–,·,·,–
Cc1cc(C)c(S(=O)(=O)/N=C2\C=C(Nc3ccc(C(=O)O)cc3)C(=O)c3ccccc32)c(C)c1,72.8,–,–,–,–
Nn1nnc2ccccc21,94,–,–,–,–
SMILES,HIV Env fusion,esBAF inh,MITF act,Wnt act,miR122 inh
CCCCSc1nnc(-c2ccc(NC(C)=O)cc2)n1C,–,·,–,·,·
COc1ccc(N/C=C/C(=O)c2ccc(C)cc2)c([N+](=O)[O-])c1,·,–,·,–,–
COc1cc(C)ccc1OCc1cc(C(=O)NCc2ccncc2)no1,–,52,–,?,–
CC[C@]12c3[nH]c4ccc(OC)cc4c3CCN1C(=O)C(CC(=O)NCC13CC4CC(CC(C4)C1)C3)C[C@@H]2C(=O)N1CCN(C(=O)C2CC2)CC1 (some centres not stated),70,–,–,–,–
O=C1C(Nc2ccc(O)cc2)=C/C(=N/S(=O)(=O)c2cccs2)c2ccccc21,94.8,·,–,–,·
COCC(=O)N1C[C@@H]2[C@H](c3ccccc31)[C@H](CO)N2C(=O)NC(C)C,·,–,·,·,–

# Screens (PubChem BioAssay)
